Experimental findings from ChEMBL document CHEMBL4513156, “CO-ADD screening of NCPRI (Romania) compounds” are described below.

Structures are written as SMILES. Entries with a potency or affinity are not part of this list.

For one assay, the system named is Staphylococcus aureus. The settings on record: Concentration 32 ug.mL-1; ASSAY_TEST Inhibition of Bacterial Growth; detection method Absorption (OD600); MEDIA CAMHB; plate type 384well; NBS; CORNING #3640; time 18 hr.
The subject of a further assay is Escherichia coli. The settings on record: Concentration 32 ug.mL-1; ASSAY_TEST Inhibition of Bacterial Growth; detection method Absorption (OD600); MEDIA CAMHB; plate type 384well; NBS; CORNING #3640; time 18 hr.

Usually Inhibition stands for the drop in the measured response relative to a control, in per cent. In the case of `O=C(NN=CC[C@H]1[C@H](CO)[C@@H](O)C[C@H]1O)c1ccncc1`, the Inhibition in the assay with Staphylococcus aureus was 21.6%; in the assay on Escherichia coli it was 12.24%.

Regarding `O=C(N/N=C1/C2C[C@H]3C(C2CO)[C@H]13)c1ccncc1` (some centres undefined), the Inhibition in the assay with Staphylococcus aureus came to 21.76%; in the assay on Escherichia coli, 11.47%.

Regarding `O=C(N/N=C1/C[C@@H]2[C@@H](C(=O)O)[C@H]1C[C@H]2Cl)c1ccncc1`, the Inhibition is given as 32.79% with Staphylococcus aureus and 18% with Escherichia coli.

Turning to `O=C(NNC(=O)c1ccc([N+](=O)[O-])cc1C(=O)O)c1ccncc1`, the Inhibition in the assay on Staphylococcus aureus worked out at 30.83%; in the assay on Escherichia coli, 15.66%.

Consider `O=C(NNC(=O)[C@@H]1C[C@H](C(=O)O)[C@@H]2CC=C[C@@H]21)c1ccncc1`, for which the Inhibition was 32.09% with Staphylococcus aureus and 14.78% in the assay with Escherichia coli.

As to `O=C(NN=C[C@H]1[C@H]2CC(O)OC[C@H]2C[C@H]1O)c1ccncc1` (some centres undefined), the results for the Inhibition in the assay with Staphylococcus aureus and with Escherichia coli were 15.22% and 4.63%, respectively.

Regarding `O=C(N/N=C1/C[C@H]2[C@H](CO)[C@@H]1C[C@@H]2Cl)c1ccncc1`, the Inhibition with Staphylococcus aureus is 26.26%; in the assay with Escherichia coli, 16.12%.

For the molecule `CC(C)(C)[Si](C)(C)OC[C@H]1[C@H](CC=NNC(=O)c2ccncc2)[C@H](O)C[C@@H]1O[Si](C)(C)C(C)(C)C`, the Inhibition with Staphylococcus aureus is reported as 21.42%; in the assay with Escherichia coli, 11.91%.

In the case of `CC(C)(C)[Si](C)(C)O[C@H](/C=C/[C@@H]1[C@@H](CC=NNC(=O)c2ccncc2)[C@@H](O)C[C@H]1O[Si](C)(C)C(C)(C)C)CCc1ccccc1`, the results for the Inhibition in the assay on Staphylococcus aureus and in the assay with Escherichia coli were 11.86% and 7.54%, respectively.

In the case of `O=C(NN=CC[C@@H]1[C@@H](/C=C/[C@@H](O)CCc2ccccc2)[C@H](OC(=O)c2ccccc2)C[C@@H]1O)c1ccncc1`, the Inhibition is listed as 18.76% in the assay on Staphylococcus aureus and 8.83% with Escherichia coli.

For `O=C(N/N=C1\CC[C@@H]2[C@H]1[C@H](OC(=O)c1ccccc1)C[C@@H]2OC(=O)c1ccccc1)c1ccncc1`, the Inhibition is given as 27.83% in the assay on Staphylococcus aureus and 14.7% in the assay on Escherichia coli.

For `O=C(N/N=C/COc1cccc(Cl)c1)c1ccncc1`, the Inhibition in the assay on Staphylococcus aureus is recorded as 8.36%; with Escherichia coli, 6.4%.

Turning to `O=C(NN=C[C@H]1[C@@H]2CCO[C@@H]2C[C@@H]1O)c1ccncc1`, the results for the Inhibition with Staphylococcus aureus and in the assay with Escherichia coli were 13.82% and 5.67%, respectively.

As for `O=C(N/N=C/[C@@H]1C[C@H](CO)[C@@H]2CCC[C@@H]21)c1ccncc1`, the Inhibition was found to be 23.56% in the assay on Staphylococcus aureus and 14.61% in the assay on Escherichia coli.

Turning to `O=C(NN=CC[C@@H]1[C@@H](COC2CCCCO2)[C@H](OC2CCCCO2)C[C@@H]1O)c1ccncc1` (some centres undefined), the results for the Inhibition in the assay with Staphylococcus aureus and with Escherichia coli were 12.15% and 6.4%, respectively.

Take `O=C(N/N=C/C[C@@H]1[C@@H](/C=C/[C@@H](O)COc2ccccc2)[C@H](O)C[C@@H]1O)c1ccncc1`: the results for the Inhibition in the assay with Staphylococcus aureus and in the assay on Escherichia coli were 16.08% and 10.98%, respectively.

In the case of `O=C(N/N=C1\C[C@@H]2[C@H](COC(c3ccccc3)(c3ccccc3)c3ccccc3)C[C@H](CO)[C@@H]2C1)c1ccncc1`, the Inhibition is 13.89% in the assay on Staphylococcus aureus and 6.21% in the assay with Escherichia coli.

As to `O=C(NNC(=O)[C@@H]1C[C@H](C(=O)O)[C@@H]2CCC[C@@H]21)c1ccncc1`, the Inhibition in the assay with Staphylococcus aureus was 31.35%; in the assay on Escherichia coli, 13.96%.

In the case of `COC(=O)C[C@H]1[C@H](/C=N\NC(=O)c2ccncc2)[C@@H](O[Si](C)(C)C(C)(C)C)C[C@@H]1Cl`, the Inhibition is 29.13% with Staphylococcus aureus and 13.69% with Escherichia coli.

Turning to `O=C(N/N=C/CCCO)c1ccncc1`, the figures for the Inhibition in the assay on Staphylococcus aureus and in the assay with Escherichia coli were 10.52% and 5.12%, respectively.

For the molecule `COC(=O)CCCCCC[C@@H]1[C@@H](/C=N/NC(=O)c2ccncc2)[C@H](OC(=O)c2ccccc2)C[C@@H]1O`, the Inhibition worked out at 26.15% with Staphylococcus aureus and 14.2% in the assay on Escherichia coli.

`O=C(N/N=C1/C[C@@H]2[C@H](C1)[C@H](OC(=O)c1ccccc1)C[C@@H]2OC(=O)c1ccccc1)c1ccncc1`: the Inhibition is 26.15% in the assay with Staphylococcus aureus and 8.09% with Escherichia coli.

As to `O=C(NNC(c1ccccc1)(c1ccccc1)c1ccccc1)c1ccncc1`, the Inhibition stood at 1.88% in the assay with Staphylococcus aureus and 5.22% in the assay with Escherichia coli.

Turning to `O=C(ON/N=C/[C@@H]1[C@@H]2C[C@H](Cl)[C@H]1C[C@H]2O)c1ccncc1`, the Inhibition in the assay with Staphylococcus aureus is on record as 25.17%; in the assay with Escherichia coli, 12.76%.

On to `O=C(NNC(=O)c1cccc([N+](=O)[O-])c1C(=O)O)c1ccncc1`, for which the Inhibition in the assay with Staphylococcus aureus is on record as 23.26%; in the assay with Escherichia coli it was 20.08%.

On to `O=C1C[C@H]2[C@H](/C=N/NC(=O)c3ccncc3)[C@H](C[C@@H]2Cl)O1`, for which the Inhibition with Staphylococcus aureus is reported as 34.06%; in the assay on Escherichia coli, 18.17%.

Regarding `O=C(N/N=C/C[C@@H]1[C@@H](/C=N/NC(=O)c2ccncc2)[C@H](O)C[C@@H]1O)c1ccncc1`, the results for the Inhibition in the assay on Staphylococcus aureus and in the assay on Escherichia coli were 16.7% and 6.29%, respectively.

Regarding `O=C(NN=CC[C@@H]1[C@@H](/C=C/[C@@H](O)CCc2ccccc2)[C@H](O)C[C@@H]1O)c1ccncc1`, the Inhibition is reported as 16.65% in the assay on Staphylococcus aureus and 9.46% in the assay with Escherichia coli.

In the case of `O=C1C[C@@H]2[C@@H](C=NNC(=O)c3ccncc3)[C@@H](C[C@H]2Cl)O1`, the Inhibition with Staphylococcus aureus was 33.55%; in the assay with Escherichia coli, 18.72%.

With `NNC(=O)c1ccncc1` [ISONIAZID], the Inhibition in the assay on Staphylococcus aureus was found to be 27.38%; with Escherichia coli, 20.51%.

For the molecule `O=C(N/N=C1/C[C@@H]2[C@H](COC(c3ccccc3)(c3ccccc3)c3ccccc3)C[C@H](COC(c3ccccc3)(c3ccccc3)c3ccccc3)[C@@H]2C1)c1ccncc1`, the Inhibition is -0.42% in the assay with Staphylococcus aureus and 11.41% in the assay on Escherichia coli.

For the molecule `O=C(N/N=C/C[C@@H]1[C@@H](/C=C/[C@@H](O)COc2cccc(Cl)c2)[C@H](O)C[C@@H]1O)c1ccncc1`, the Inhibition is recorded as 27.05% in the assay with Staphylococcus aureus and 14.88% with Escherichia coli.

On to `CC(C)(C)[Si](C)(C)OCC1C2C[C@H]3C1[C@@H]3/C2=N/NC(=O)c1ccncc1` (some centres undefined), for which the Inhibition in the assay on Staphylococcus aureus is given as 14.57%; in the assay on Escherichia coli, 8.28%.

As to `O=C(N/N=C1/C2C[C@H]3C(C2C(=O)O)[C@@H]13)c1ccncc1` (some centres undefined), the figures for the Inhibition with Staphylococcus aureus and in the assay on Escherichia coli were 16.39% and 13.83%, respectively.

In the case of `O=C(N/N=C1\C[C@@H]2[C@@H](CO)[C@H]1C[C@H]2Cl)c1ccncc1`, the Inhibition with Staphylococcus aureus is 26.12%; with Escherichia coli, 15.81%.

For the molecule `O=C(N/N=C/C[C@@H]1[C@@H](CO)[C@H](O)C[C@@H]1O)c1ccncc1`, the values for the Inhibition in the assay with Staphylococcus aureus and in the assay on Escherichia coli were 22.27% and 13.16%, respectively.

Turning to `COC(=O)CCCCCC[C@@H]1[C@@H](/C=N/NC(=O)c2ccncc2)[C@H](O)C[C@@H]1O`, the Inhibition came to 12.62% in the assay with Staphylococcus aureus and 6.85% in the assay on Escherichia coli.
